Laboratory results published in PubChem BioAssay (NCATS).
Results filed as inconclusive are left out. Unmarked numbers belong to inactive results. Calls of active or inactive are those of the source. The call rests on the fitted dose curve; in most records, active means well fitted cell-killing curve with a large enough effect; inconclusive means small, poorly fitted or top-dose-only effect, or effect the other way; inactive means flat fitted curve, though single readings scatter.

These compounds were tested on SKOV3 (assay: Primary qHTS to identify gynecologic anti-cancer compounds using libraries of approved drugs and bioactive compounds (AID 1345084; further: nearly all actives have a fitted effect of over 55% in size)). Conditions: Gynecologic cancer cell panel viability, ATPlite luminescence, 48 h; series mostly up to 57.5 µM; activity change, negative = cytotoxicity: at the top concentration.
Procedure, shortened: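 ATP-based viability (ATPlite), 1,000 cells/well, 16 h pre-incubation, 48 h compound at 37 C, 5% CO2, 15 min RT before read.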
On the % scale 0 is the no-effect control and ±100 the full control effect.

SMILES	activity change, negative = cytotoxicity	Potency
CC(=O)N1CCN(c2ccc(O)cc2)CC1	4.8%	
[O-][n+]1cccc(/C(Cl)=N/OC[C@@H](O)CN2CCCCC2)c1	3.11%	
CC(C)C(=O)OCc1cccc(OC(=O)[C@@H]2N3C(=O)[C@@H](NC(=O)Cc4ccccc4)[C@H]3SC2(C)C)c1	12.6%	
CC(C)NC(=O)c1ccc(C=O)cc1	7.63%	
COc1cc2nc(Cl)nc(N)c2cc1OC	-1.71%	
COc1cc(/C=C/C(N)=O)cc(OC)c1OC	7.65%	
Cc1onc(-c2ccccc2)c1C(=O)Cl	-4.93%	
O=c1[nH]c2ccccc2c(=O)n1CCCl	-0.951%	
CSCC[C@H](NC(=O)[C@H](Cc1c[nH]c2ccccc12)NC(=O)CCNC(=O)OC(C)(C)C)C(=O)N[C@@H](CC(=O)O)C(=O)N[C@@H](Cc1ccccc1)C(N)=O	19.6%	
CCN1CCN(c2cc(-c3ccc(F)cc3)c3c(n2)CCCCCC3)CC1	0.967% [at 25.3 µM]	
N#CC1(c2ccc(F)cc2)CCC(=O)CC1	2.88%	
Cc1ccc(CCn2c3c(c4cc(Cl)ccc42)CN(C)CC3)cn1	13.7%	
CN1Cc2cc(C(=O)N3CCC(C4CCNCC4)CC3)ccc2N[C@@H](CC(=O)O)C1=O	5.46%	
CCCC(=O)O[C@]1(C(=O)CC)CC[C@H]2[C@@H]3CCC4=CC(=O)CC[C@]4(C)[C@H]3[C@@H](O)C[C@@]21C	-27.7%	
COc1ccccc1N1CCN(CCN2C(=O)CC3(CCCC3)CC2=O)CC1	2.12%	
CNC(=O)c1c(I)c(NC(C)=O)c(I)c(C(=O)O)c1I	2.91%	
O=C1c2ccccc2CCc2ccccc21	6.31%	
Cc1nc2n(c(=O)c1CCN1CCC(C(=O)c3ccc(F)cc3)CC1)CCS2	-22.2%	
CCOc1ccccc1OCC1CNCCO1 (stereo not given)	14.1%	
NCC[C@H](O)C(=O)N[C@@H]1C[C@H](N)[C@@H](O[C@H]2O[C@H](CN)[C@@H](O)[C@H](O)[C@@H]2O)[C@H](O)[C@@H]1O[C@H]1O[C@H](CO)[C@@H](O)[C@H](N)[C@@H]1O	13.9% [at 0.462 µM]	

SMILES	activity change, negative = cytotoxicity	Potency
O=C(c1cc(O)c(O)c(O)c1)c1ccc(O)c(O)c1O	-1.83%	
CC(C)(Oc1ccc(Cl)cc1)C(=O)OCCCOC(=O)C(C)(C)Oc1ccc(Cl)cc1	0.23%	
COc1cc(OC)nc(O[C@H](C(=O)O)C(OC)(c2ccccc2)c2ccccc2)n1	10.8%	
CCC(=O)O[C@]1(C(=O)COC)[C@@H](C)C[C@H]2[C@@H]3CCC4=CC(=O)C=C[C@]4(C)C3(F)[C@@H](O)C[C@@]21C (stereo not given in full)	-3.08%	
Cc1ccc(C(=O)C(=O)O)cc1C	-8.58%	
C/C(=C1\CCOC(=O)S1)N(C=O)Cc1cnc(C)nc1N	-2.62%	
O=C(C1CCCCC1)N1CC(=O)N2CCCc3ccccc3C2C1 (stereo not given)	0%	
O=C(O)c1ccc(OCCN2CCCCC2)cc1	-0.861%	
C/C(=C(/OCCOc1ccc(Cl)cc1)c1ccc(Cl)cc1Cl)n1ccnc1	9.42%	
CC(=O)[C@H]1CC[C@H]2[C@@H]3C=CC4=CC(=O)CC[C@@]4(C)[C@@H]3CC[C@]12C		inactive
Oc1ccccc1-c1nnco1	-14.9%	
C#Cc1ccc(-c2ccccc2F)cc1	0%	
CC(Oc1c(Cl)cccc1Cl)C1=NCCN1 (stereo not given)	0%	
CCCCOC(=O)CCCCCCCCC(=O)OCCCC	22.9%	
CC(C)C[C@@H]1[C@H](c2ccccc2)OC(=O)N1CCCN1CCCCCC1	-0.963%	
COC(=O)CCCCC(CCSS/C(CCO)=C(\C)N(C=O)Cc1cnc(C)nc1N)SC(C)=O (stereo not given)	10.8%	
CNC[C@H](O)[C@@H](O)[C@H](O)[C@H](O)CO	-3.34%	
COc1ccc2c(c1)c(CC(=O)OC/C=C(\C)CC/C=C(\C)CCC=C(C)C)c(C)n2C(=O)c1ccc(Cl)cc1	-4.21%	
CCCCCCCC(=O)[O-].CCCCCCCC(=O)[O-].[Zn+2]	-4.49%	
CC(=O)N(c1onc(C)c1C)S(=O)(=O)c1ccc(N)cc1	13.9%	
